Test results from ChEMBL document CHEMBL3988442, “University of Dundee, Small-Polar-MMV Screening Library” (2021).
About 440 (0.52%) of roughly 85,000 compounds showed an effect of 50% or more. Shown is part of a subset that was picked to be rich in strong results.

Assay: In vitro enzyme assay to detect hydrolysis of chlorophenol red-beta-D-[…] directly proportional to the number of Toxoplasma stably expressing beta-galactosidase
Assay type: functional, organism-based, Toxoplasma gondii
Design: scale not given: in the data most compounds retested in dose-response had high values

| Compound | Percent Effect (50 µM) [%] | Percent Effect (10 µM) [%] |
| --- | --- | --- |
| CCc1nsc(N2CCNCC2)n1 | 12.31 |  |
| Cn1cc(CCN)nn1 | 26.5 |  |
| N[C@H]1[C@@H]2CC[C@H]1CN(CCn1cc(Cl)cn1)C2 | 17.19 |  |
| Cc1ccc([C@@H](O)CN)cc1 | -14.41 |  |
| COc1cccc(C(C)N2CCNCC2)c1 (stereo unspecified) | -0.2947 |  |
| CC1CN(C)CCC1=O (stereo unspecified) | 95.15 |  |
| Cc1noc(C)c1CC(=O)N1CCN(C(C)(C)C)CC1 | 6.08 |  |
| OCC1CCC2(CCCC2)CN1 (stereo unspecified) | 23.34 |  |
| CCCN1CCN(Cc2nccn2C)CC1 | 5.907 |  |
| CC(=O)N1CCC2(CC1)c1ncc(-c3cccnc3)n1CCN2C |  | -29.38 |
| COc1cccc(N2CCNCC2C)c1 (stereo unspecified) | 93.04 |  |
| CN1CCCN(C(=O)COc2ccccc2)CC1 | -9.111 |  |
| O=C(N[C@H]1COC[C@@H]1N1CCCCC1)c1cnc[nH]1 | 53.1 |  |
| CNC(CCO)Cc1ccccc1 (stereo unspecified) | -16.85 |  |
| C[S+](C)[c-]1c(=O)[nH]c(=O)n(CCc2ccc(F)cc2)c1=O |  | 11.54 |
| Cc1cc(CNC(C)Cn2cccn2)on1 (stereo unspecified) | 9.614 |  |
| CCN1CCN(Cc2nnnn2C2CC2)CC1 | 99.81 |  |
| CO[C@H]1CCN(c2ncc(F)cn2)[C@@H]2CN(Cc3ccco3)C[C@H]12.O=C(O)C(F)(F)F.O=C(O)C(F)(F)F |  | 10.96 |
| NCCC1COc2ccccc2O1 (stereo unspecified) | 1.961 |  |
| Cc1cc(C(=O)N2C[C@@H]3CCCN[C@@H]3C2)cc(C)n1 | -13.26 |  |
| CCCn1nnnc1CN1CCN(CC)CC1 | -8.148 |  |
| COC[C@@H]1CCC[C@]12CN(Cc1cccc(C)n1)CCO2.O=C(O)C(F)(F)F.O=C(O)C(F)(F)F |  | -5.738 |

| Compound | Percent Effect (50 µM) [%] | Percent Effect (10 µM) [%] |
| --- | --- | --- |
| NCC1CCN(CC(F)F)CC1 | 1.969 |  |
| CCOC[C@@H]1CCC[C@@]12CN(Cc1cccnc1)CCO2 |  | -14.2 |
| Cc1nc(C)c(CN2CC3(CCNCC3)OC2=O)s1 | -5.089 |  |
| COc1ccc(CCN)c(Cl)c1 | 6.537 |  |
| O=C(C[C@H]1[C@H]2CN(Cc3ccncc3)C[C@@H]12)N1CCCC1.O=C(O)C(F)(F)F.O=C(O)C(F)(F)F |  | -5.891 |
| Cc1nc(C(=O)N[C@H]2COC[C@@H]2N2CCCCC2)cs1 |  | 24.19 |
| C1CC(NC2COC2)CCO1 | 12.23 |  |
| Cn1c(CCN2CCN(c3ccc(O)cc3)CC2)nc2ccccc21 |  | 79.1 |
| COc1ccc(CN2CC[C@@]3(O)CCCC[C@H]3C2)cn1 | -5.926 |  |
| CC(=O)N1N=C(c2cccnc2)CC1c1ccco1 (stereo unspecified) | 88.79 |  |
| CNC1CCNC1=O (stereo unspecified) | 22.45 |  |
| CN1CCN2C(=O)N(C3CCCCC3)C[C@H]2C1 |  | -2.107 |
| NCCc1cc(C(F)(F)F)ccn1 | 99.23 |  |
| Cl.O=C1N(Cc2ccc(Cl)cc2)CCC12CCCNC2 (stereo unspecified) |  | -3.809 |
| CC1CNCCN1c1cccc2cnccc12 (stereo unspecified) | 3.081 |  |
| CN1CCCN(C(=O)COc2ccc(C#N)cc2)CC1 | 10.92 |  |
| CC(C)N1CCN(Cc2ccc(N)nc2)CC1 | -5.951 |  |
| CO[C@@H]1CCN(Cc2ccccn2)[C@@H]2CN(Cc3ccco3)C[C@@H]21.O=C(O)C(F)(F)F.O=C(O)C(F)(F)F.O=C(O)C(F)(F)F |  | 93.58 |
| O=C(C[C@@H]1COC[C@H]2CN(Cc3cccnc3)C[C@@H]12)N1CCCC1.O=C(O)C(F)(F)F.O=C(O)C(F)(F)F |  | -13.82 |
| CC1CN(C)CCN1Cc1nc(N)nc(N(C)C)n1 (stereo unspecified) | 17 |  |
| CCC(O)CN1CCN(C(=O)Cc2cc(C)ccc2OC)CC1 (stereo unspecified) |  | 16.53 |
| NCCCN1CCN(c2ccccc2)CC1 | 0.9017 |  |

| Compound | Percent Effect (50 µM) [%] | Percent Effect (10 µM) [%] |
| --- | --- | --- |
| CC(C)N1CCN(Cc2nnnn2C2CC2)CC1 | -4.596 |  |
| Clc1cnccc1CN1CCC2(CCOC2)C1 (stereo unspecified) | 3.263 |  |
| NCCc1ccc(Cl)s1 | 19.11 |  |
| COc1ccc(C)cc1CC(=O)N1CCN(CC(C)O)CC1 (stereo unspecified) |  | -5.451 |
| Fc1cnc(N2CCCC3(CCN(Cc4cccs4)C3)C2)nc1.O=C(O)C(F)(F)F.O=C(O)C(F)(F)F (stereo unspecified) |  | -7.824 |
| CN1CCCN(C(=O)COc2ccc(Br)cc2)CC1 | 68.33 |  |
| CO[C@H]1CCN(Cc2ccccn2)[C@@H]2CN(Cc3ccco3)C[C@H]12.O=C(O)C(F)(F)F.O=C(O)C(F)(F)F.O=C(O)C(F)(F)F |  | -1.554 |
| CC(C)CC(=O)NC1CC2(CCN(CCF)CC2)Oc2ccccc21.O=C(O)C(F)(F)F (stereo unspecified) |  | -26.74 |
| O=C(C[C@@H]1COC[C@H]2CN(Cc3ccncc3)C[C@@H]12)N1CCCC1 |  | 95.78 |
| COc1ccc(Cl)c(N2CCNCC2)c1 | 12.14 |  |
| Cc1cc(C(=O)N2CC[C@H]3CC[C@@H](C2)N3)nc(C)n1 | 2.124 |  |
| COC[C@H]1CCC[C@]12CN(Cc1cccc(C)n1)CCO2 |  | 72.48 |
| CN1CCN(c2ncnc3ccsc23)CC1 | -1.262 |  |
| c1nc(N2CCNCC2)c2sccc2n1 | 52.15 |  |
| Cc1ccc(C(=O)N2C[C@@H]3OCCN(C)[C@@H]3C2)cn1.O=C(O)C(F)(F)F |  | 3.64 |
| NC1CCCCNC1=O (stereo unspecified) | 97.52 |  |
| CC(c1nc(C(C)(C)C)no1)N1CCN(C)CC1 (stereo unspecified) | 8.823 |  |
| O=C(O)C(F)(F)F.O=C(O)[C@]12CCCN(C3CCOC3)C[C@H]1CN(c1ncccn1)C2 (stereo partly specified) |  | 3.821 |
| CCC(C)Cn1nc(COC)oc1=O (stereo unspecified) | 3.972 |  |
| O=C1NC[C@H]2NCCC[C@@H]12 | -10.77 |  |
| NCCc1ccc(F)cn1 | 2.533 |  |
| c1cc2sccc2c(N2CCNCC2)n1 | 13.67 |  |
